Assay results as given in the supplement of paper PMC12819154, “High-throughput peptide-centric local stability assay extends protein–ligand identification to membrane proteins, tissues and bacteria” (Nature Structural & Molecular Biology, 2025).

compound: CN[C@@H]1C[C@H]2O[C@@](C)([C@@H]1OC)n1c3ccccc3c3c4c(c5c6ccccc6n2c5c31)C(=O)NC4 [staurosporine]; experiment: log2 fold change of tryptic peptide abundance, ligand vs vehicle (limited proteolysis) (log2 ratio); higher = more trypsin-susceptible (destabilized); settings: ligand concentration: 20 uM; sample: K562 cleared lysate; digestion: 4 min, 22 C (HT-PELSA RT4min, Orbitrap Astral)

Sequence of UniProt Q9BQG0 (Q9BQG0 whole entry): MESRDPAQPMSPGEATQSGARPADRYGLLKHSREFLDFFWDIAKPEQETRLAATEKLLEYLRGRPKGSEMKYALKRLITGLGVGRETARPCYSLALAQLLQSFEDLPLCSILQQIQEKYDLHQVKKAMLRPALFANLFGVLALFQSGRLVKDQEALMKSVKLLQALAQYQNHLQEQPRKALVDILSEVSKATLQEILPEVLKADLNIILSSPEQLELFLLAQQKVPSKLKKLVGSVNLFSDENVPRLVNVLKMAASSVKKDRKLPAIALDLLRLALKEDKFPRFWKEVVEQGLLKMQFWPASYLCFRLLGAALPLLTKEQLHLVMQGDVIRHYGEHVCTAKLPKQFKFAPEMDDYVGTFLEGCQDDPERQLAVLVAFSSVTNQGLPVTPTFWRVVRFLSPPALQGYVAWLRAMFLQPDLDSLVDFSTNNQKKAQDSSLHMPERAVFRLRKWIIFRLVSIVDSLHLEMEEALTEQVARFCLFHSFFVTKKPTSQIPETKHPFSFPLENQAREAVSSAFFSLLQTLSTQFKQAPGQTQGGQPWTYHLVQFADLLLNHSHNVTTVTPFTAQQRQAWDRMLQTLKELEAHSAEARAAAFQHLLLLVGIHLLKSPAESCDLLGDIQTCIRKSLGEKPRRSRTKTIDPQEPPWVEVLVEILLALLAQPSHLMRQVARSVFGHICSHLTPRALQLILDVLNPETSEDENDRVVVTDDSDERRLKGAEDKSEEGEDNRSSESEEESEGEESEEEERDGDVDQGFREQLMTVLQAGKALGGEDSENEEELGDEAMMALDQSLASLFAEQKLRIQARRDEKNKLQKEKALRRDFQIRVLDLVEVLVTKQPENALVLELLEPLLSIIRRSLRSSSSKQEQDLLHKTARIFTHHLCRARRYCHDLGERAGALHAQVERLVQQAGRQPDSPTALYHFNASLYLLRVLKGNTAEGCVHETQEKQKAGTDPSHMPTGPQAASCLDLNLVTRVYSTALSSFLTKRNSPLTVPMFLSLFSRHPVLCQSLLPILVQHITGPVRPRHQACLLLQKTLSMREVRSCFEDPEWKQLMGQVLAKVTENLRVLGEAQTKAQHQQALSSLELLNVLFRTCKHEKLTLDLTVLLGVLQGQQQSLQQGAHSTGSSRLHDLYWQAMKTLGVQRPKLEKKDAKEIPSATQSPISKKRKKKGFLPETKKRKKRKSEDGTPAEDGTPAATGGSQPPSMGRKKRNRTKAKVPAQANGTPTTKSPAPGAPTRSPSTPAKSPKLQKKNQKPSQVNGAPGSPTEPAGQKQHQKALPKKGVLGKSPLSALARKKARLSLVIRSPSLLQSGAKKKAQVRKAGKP
Sequence of UniProt P25098 (P25098 whole entry): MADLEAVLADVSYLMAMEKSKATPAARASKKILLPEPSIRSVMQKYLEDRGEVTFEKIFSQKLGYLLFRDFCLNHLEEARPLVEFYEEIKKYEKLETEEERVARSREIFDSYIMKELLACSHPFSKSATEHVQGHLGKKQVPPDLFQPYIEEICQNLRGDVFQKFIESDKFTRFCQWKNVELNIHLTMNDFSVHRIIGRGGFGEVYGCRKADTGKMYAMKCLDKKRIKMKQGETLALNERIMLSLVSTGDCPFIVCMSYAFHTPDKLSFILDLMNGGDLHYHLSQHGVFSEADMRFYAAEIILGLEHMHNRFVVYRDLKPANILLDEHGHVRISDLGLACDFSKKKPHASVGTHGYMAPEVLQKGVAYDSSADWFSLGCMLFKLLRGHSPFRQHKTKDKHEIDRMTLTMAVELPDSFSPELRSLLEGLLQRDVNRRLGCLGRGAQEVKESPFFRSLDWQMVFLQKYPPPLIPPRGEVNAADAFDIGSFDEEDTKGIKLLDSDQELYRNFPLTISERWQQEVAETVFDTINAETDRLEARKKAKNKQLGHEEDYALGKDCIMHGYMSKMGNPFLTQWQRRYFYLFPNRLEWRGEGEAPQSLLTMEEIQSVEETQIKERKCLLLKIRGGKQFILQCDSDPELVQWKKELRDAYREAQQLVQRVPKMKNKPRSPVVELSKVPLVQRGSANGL
Sequence of UniProt Q9Y6R4 (Q9Y6R4 whole entry): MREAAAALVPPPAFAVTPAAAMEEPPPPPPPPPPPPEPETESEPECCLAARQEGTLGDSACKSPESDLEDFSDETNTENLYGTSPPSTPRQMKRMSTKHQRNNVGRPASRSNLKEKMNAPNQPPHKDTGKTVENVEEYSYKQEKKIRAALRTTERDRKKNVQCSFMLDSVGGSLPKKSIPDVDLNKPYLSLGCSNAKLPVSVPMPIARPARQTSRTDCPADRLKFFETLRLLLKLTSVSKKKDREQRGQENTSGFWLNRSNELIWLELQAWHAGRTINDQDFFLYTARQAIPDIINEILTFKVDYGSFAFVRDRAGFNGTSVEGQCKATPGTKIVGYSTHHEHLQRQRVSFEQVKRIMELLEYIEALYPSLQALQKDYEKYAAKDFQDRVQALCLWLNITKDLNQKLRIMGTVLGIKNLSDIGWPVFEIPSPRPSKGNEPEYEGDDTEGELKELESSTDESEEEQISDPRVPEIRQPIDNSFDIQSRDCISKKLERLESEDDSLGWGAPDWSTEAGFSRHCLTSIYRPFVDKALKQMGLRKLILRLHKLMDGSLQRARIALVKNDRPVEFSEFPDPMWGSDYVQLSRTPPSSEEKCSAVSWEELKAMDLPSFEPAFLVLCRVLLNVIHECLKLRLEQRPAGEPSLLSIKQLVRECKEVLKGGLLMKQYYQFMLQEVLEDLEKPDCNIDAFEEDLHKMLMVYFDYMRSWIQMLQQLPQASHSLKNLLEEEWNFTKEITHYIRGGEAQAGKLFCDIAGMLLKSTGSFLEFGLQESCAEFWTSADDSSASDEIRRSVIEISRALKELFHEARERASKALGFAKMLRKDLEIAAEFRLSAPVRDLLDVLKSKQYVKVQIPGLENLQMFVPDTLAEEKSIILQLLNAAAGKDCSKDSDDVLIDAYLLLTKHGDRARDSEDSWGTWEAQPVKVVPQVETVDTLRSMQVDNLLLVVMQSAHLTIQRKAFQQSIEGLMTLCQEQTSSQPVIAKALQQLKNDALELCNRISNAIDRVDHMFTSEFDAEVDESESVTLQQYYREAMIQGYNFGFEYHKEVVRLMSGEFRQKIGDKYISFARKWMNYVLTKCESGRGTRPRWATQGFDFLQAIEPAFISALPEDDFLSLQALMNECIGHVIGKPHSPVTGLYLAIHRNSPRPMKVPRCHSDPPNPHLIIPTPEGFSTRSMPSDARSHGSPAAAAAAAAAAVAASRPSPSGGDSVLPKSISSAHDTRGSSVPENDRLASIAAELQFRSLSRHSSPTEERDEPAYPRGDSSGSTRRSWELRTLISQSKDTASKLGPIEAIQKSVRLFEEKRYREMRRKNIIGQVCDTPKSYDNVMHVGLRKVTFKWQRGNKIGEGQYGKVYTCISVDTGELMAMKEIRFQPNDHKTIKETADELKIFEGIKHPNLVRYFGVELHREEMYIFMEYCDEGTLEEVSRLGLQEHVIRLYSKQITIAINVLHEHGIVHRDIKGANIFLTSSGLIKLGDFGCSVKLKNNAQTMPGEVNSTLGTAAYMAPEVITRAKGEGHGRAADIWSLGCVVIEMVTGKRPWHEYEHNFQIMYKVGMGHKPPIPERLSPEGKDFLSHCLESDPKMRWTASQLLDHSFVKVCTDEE
Sequence of UniProt Q96G28 (Q96G28 whole entry): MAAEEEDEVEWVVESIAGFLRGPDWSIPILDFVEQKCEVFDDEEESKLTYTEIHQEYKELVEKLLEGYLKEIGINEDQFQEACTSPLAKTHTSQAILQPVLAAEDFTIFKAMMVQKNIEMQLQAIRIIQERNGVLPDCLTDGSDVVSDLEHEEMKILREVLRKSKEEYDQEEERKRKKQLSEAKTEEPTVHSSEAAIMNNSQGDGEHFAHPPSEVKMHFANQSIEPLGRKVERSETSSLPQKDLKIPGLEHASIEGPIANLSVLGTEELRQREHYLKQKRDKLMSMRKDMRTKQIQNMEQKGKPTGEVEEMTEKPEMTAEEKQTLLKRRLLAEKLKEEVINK
Sequence of UniProt Q9NXH9 (Q9NXH9 whole entry): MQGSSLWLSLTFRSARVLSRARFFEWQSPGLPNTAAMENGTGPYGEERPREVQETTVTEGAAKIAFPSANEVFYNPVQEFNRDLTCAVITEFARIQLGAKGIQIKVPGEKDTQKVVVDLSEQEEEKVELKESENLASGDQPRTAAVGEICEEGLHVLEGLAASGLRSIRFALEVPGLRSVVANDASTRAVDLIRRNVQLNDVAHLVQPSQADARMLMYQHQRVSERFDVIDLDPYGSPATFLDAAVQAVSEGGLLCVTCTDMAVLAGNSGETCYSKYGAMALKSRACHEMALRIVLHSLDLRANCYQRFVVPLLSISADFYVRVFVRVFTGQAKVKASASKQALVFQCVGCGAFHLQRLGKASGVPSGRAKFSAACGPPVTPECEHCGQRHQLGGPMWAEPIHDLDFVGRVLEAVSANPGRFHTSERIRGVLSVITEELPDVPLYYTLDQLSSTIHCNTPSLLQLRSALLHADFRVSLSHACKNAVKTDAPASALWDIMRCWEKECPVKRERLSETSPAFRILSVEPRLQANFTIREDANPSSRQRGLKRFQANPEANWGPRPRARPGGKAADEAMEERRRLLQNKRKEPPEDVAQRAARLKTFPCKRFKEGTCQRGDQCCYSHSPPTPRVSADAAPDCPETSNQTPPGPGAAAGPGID
Sequence of UniProt Q6PHR2 (Q6PHR2 whole entry): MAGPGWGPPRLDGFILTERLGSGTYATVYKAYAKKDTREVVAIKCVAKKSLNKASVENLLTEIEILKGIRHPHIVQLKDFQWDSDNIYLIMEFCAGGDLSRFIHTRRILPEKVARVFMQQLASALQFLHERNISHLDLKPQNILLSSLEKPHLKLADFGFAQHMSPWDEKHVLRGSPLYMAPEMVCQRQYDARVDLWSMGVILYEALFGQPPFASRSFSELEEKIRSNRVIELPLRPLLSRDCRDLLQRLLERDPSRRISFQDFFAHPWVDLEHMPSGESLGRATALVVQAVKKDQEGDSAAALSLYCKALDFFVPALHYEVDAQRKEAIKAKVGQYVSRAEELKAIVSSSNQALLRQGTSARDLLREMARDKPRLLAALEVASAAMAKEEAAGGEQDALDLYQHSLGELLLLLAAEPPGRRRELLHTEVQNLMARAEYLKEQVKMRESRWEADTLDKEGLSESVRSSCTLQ

| Target | log2 fold change |
| --- | --- |
| UniProt P45984 (peptide sequence: DLKPSNIVVK, peptide start residue: 151) | -2.08 |
| UniProt P49674 (peptide sequence: FDDKPDYSYLR, peptide start residue: 260) | -0.398 |
| UniProt P25098 (peptide sequence: DLKPANILLDEHGHVR, peptide start residue: 317) | -0.579 |
| RPL4 (peptide sequence: MFAPTKTWR, peptide start residue: 101) (UniProt P36578) | 0.751 |
| WEE1 (peptide sequence: FLANEVLQENYTHLPK, peptide start residue: 482) (UniProt P30291) | -1.01 |
| UniProt Q16512 (peptide sequence: IADFGLCK, peptide start residue: 756) | -2.52 |
| UniProt P62269 (peptide sequence: KADIDLTKR, peptide start residue: 47) | 0.394 |
| IRAK4 (peptide sequence: MGEGGFGVVYK, peptide start residue: 192) (UniProt Q9NWZ3) | -2.25 |
| SLK (peptide sequence: LADFGVSAK, peptide start residue: 171) (UniProt Q9H2G2) | -3.91 |
| VRK1 (peptide sequence: DILLQGLK, peptide start residue: 322) (UniProt Q99986) | -0.866 |
| UniProt Q9BUB5 (peptide sequence: GLPTPQVLQR, peptide start residue: 382) | 0.803 |
| OSBP (peptide sequence: TRIPYKPNYSLNLWSIMK, peptide start residue: 407) (UniProt P22059) | 0.573 |
| TNIK (peptide sequence: KFQSFIESCLVK, peptide start residue: 261) (UniProt Q9UKE5) | -0.632 |
| CEP170 (peptide sequence: SDSEATISR, peptide start residue: 1165) (UniProt Q5SW79) | 0.41 |
| OSBPL6 (peptide sequence: NFVFWQDIR, peptide start residue: 687) (UniProt Q9BZF3) | -1.81 |
| CCNB1 (peptide sequence: NVVMVNQGLTK, peptide start residue: 386) (UniProt P14635) | -1.47 |
| ULK3 (peptide sequence: VIELPLRPLLSR, peptide start residue: 230) (UniProt Q6PHR2) | -1.32 |
| RAF1 (peptide sequence: IGDFGLATVK, peptide start residue: 445) (UniProt P04049) | 0.416 |
| PARK7 (peptide sequence: VTVAGLAGKDPVQCSR, peptide start residue: 33) (UniProt Q99497) | 0.199 |

| Target | log2 fold change |
| --- | --- |
| MELK (peptide sequence: DLKPENLLFDEYHK, peptide start residue: 132) (UniProt Q14680) | -1.98 |
| CAMK2G (peptide sequence: GAILTTMLVSR, peptide start residue: 302) (UniProt Q13555) | -1.14 |
| MYBBP1A (peptide sequence: VLKGNTAEGCVHETQEK, peptide start residue: 933) (UniProt Q9BQG0) | 2.16 |
| RPS6KA2 (peptide sequence: ADPSQFELLK, peptide start residue: 63) (UniProt Q15349) | -1 |
| UniProt Q6ICG6 (peptide sequence: KAAEPEVEVEVYRR, peptide start residue: 72) | -1.02 |
| UniProt Q9BVS4 (peptide sequence: VLTAVEMGMK, peptide start residue: 19) | -1.57 |
| MAP4K2 (peptide sequence: ALLTQLLDK, peptide start residue: 280) (UniProt Q12851) | -0.962 |
| DCUN1D4 (peptide sequence: YAFDFAR, peptide start residue: 144) (UniProt Q92564) | 1.53 |
| EIF3B (peptide sequence: PRPPTLLSQEQIK, peptide start residue: 706) (UniProt P55884) | 0.691 |
| UniProt P0DMV8 (peptide sequence: LLQDFFNGR, peptide start residue: 349) | 0.293 |
| UniProt P06493 (peptide sequence: HPNIVSLQDVLMQDSR, peptide start residue: 60) | -1.19 |
| UniProt Q96G28 (peptide sequence: NIEMQLQAIR, peptide start residue: 117) | 0.282 |
| UniProt Q8N4C8 (peptide sequence: GNALKEDCIAYICR, peptide start residue: 122) | -0.573 |
| DCUN1D5 (peptide sequence: SMLALLLGR, peptide start residue: 164) (UniProt Q9BTE7) | 1.45 |
| UniProt P84022 (peptide sequence: TGQLDELEK, peptide start residue: 45) | 0.887 |
| CAD (peptide sequence: FLSSAAAVSKEHPVVISK, peptide start residue: 1110) (UniProt P27708) | -0.418 |
| TRMT1 (peptide sequence: RNVQLNDVAHLVQPSQADAR, peptide start residue: 195) (UniProt Q9NXH9) | 0.782 |
| MAP3K4 (peptide sequence: DFLSHCLESDPK, peptide start residue: 1576) (UniProt Q9Y6R4) | -1.49 |
| LATS1 (peptide sequence: QQSASYIPK, peptide start residue: 1021) (UniProt O95835) | -2.87 |
